ASM inhibitor – Inhibitors of Secretory Acid Sphingomyelinase (S-ASM): qHTS | Potency, µM (top dose mostly 57.5 µM), inactives show at the highest dose activity change, negative = inhibition, most hits filed as inhibitors | placental ASM, HMU-PC fluorogenic substrate, 60 min | 340,000 compounds, 0.006% hits; active = well fitted inhibition curve with a large enough effect; inconclusive = small, poorly fitted or top-dose-only effect; inactive = no such curve, though single readings can be large or run the other way; note: potency is the fitted concentration of half-maximal effect
Target sequence (P17405 47-631 limits assumed): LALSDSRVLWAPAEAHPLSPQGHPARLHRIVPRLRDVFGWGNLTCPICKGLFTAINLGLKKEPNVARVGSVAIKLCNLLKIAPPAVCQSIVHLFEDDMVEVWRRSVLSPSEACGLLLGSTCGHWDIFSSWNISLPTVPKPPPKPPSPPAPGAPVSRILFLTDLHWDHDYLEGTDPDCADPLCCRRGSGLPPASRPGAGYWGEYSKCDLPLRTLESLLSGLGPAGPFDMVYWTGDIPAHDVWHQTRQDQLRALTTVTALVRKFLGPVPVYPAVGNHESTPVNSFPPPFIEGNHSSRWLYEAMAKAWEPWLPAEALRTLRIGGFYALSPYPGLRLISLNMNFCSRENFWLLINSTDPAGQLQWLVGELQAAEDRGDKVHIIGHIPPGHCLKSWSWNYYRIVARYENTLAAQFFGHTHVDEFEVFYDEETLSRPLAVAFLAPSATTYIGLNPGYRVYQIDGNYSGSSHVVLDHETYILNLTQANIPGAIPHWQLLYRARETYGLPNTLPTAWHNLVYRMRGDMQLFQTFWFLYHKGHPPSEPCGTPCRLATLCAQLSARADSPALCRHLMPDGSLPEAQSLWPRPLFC
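Human placenta-derived ASM preincubated with compound 10 min at room temperature, then reacted with 9 uM (final) fluorogenic HMU-PC substrate for 60 min at 37 C. Stop solution raises pH to 10; fluorescence read at Ex 386/Em 447 nm.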
Six1-Eya2 inh – qHTS Assay for Inhibitors of the Six1/Eya2 Interaction | AID 651725, 2012 | activity change, % (concentration not given with the values) | AlphaScreen GST-Six1/His-Eya2 binding, biochemical; active compounds read low | 360,000 compounds, 0.56% hits | Homeobox protein SIX1 (Homo sapiens) + Protein phosphatase EYA2 (Homo sapiens), …; note: % is set by controls: 0 for no effect and ±100 for the full control effect
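Homogeneous AlphaScreen proximity assay pairing GST-Six1 with His-tagged Eya2 (added as 5X mix: 250 nM and 500 nM) in 50 mM Tris pH 8.0, 300 mM NaCl, 1 mM TCEP. Glutathione donor and nickel acceptor beads; 1 h, 37 °C, dark.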
CtBP-E1A inh – qHTS Assay for Inhibitors of the CtBP/E1A Interaction | AID 651724, 2012 | activity change, % (test concentration not listed) | AlphaScreen GST-E1A/His-CtBP binding, 1536-well; active compounds read low | 340,000 compounds, 0.49% hits; note: % is set by controls: 0 for no effect and ±100 for the full control effect
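In 5 uL wells, 23 nL compound meets equimolar GST-E1A and His-CtBP (5X stock 125 nM each) for 2 h, 37 °C. Beads (5X, 50 ug/mL) then 1 h, 37 °C, dark.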
Chronic BCR inh – qHTS Assay to Find Inhibitors of Chronic Active B-Cell Receptor Signaling; Potency, µM (series often up to 46.1 µM), without a hit: at the top dose activity change, negative = inhibition, hits mostly inhibitors; ABC-DLBCL IkBa-CBG/CBR reporter, luminescence ratio, 4 h; 340,000 compounds, 0.05% hits; active = well fitted inhibition curve with a large enough effect in the signal ratio, with a control signal flat, not every such curve was filed as active; inconclusive = small, poorly fitted or top-dose-only effect, or effect the other way, or a change in a side signal; the % refers to the signal ratio;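 note: potency is the fitted concentration of half-maximal effect; plate controls were basal doxycycline-induced cells for no effect and cells given 10 µM MG132 for full effect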
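Compounds up to 46 uM were incubated four hours with TMD8 cells whose green CBG68 luciferase is fused to IkappaBalpha; red CBR luminescence normalised the signal, and concentration-effect curves were fitted to fusion, red and ratio data.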
TSHR antagonist – Antagonists of the Thyroid Stimulating Hormone Receptor: HTS campaign; Thyrotropin receptor (Homo sapiens), P16473; 330,000 compounds, 0.2% hits; TSHR-expressing cells, TSH-stimulated cAMP HTRF, 2 h; active compounds read low; activity change, negative = inhibition, % at 11.5 µM;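 active = activity change below a set negative limit, meaning inhibition stronger than a set level, cut at about -70% in these data; inconclusive = activity change between two set negative limits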; note: % is set by controls: 0 for no effect and ±100 for the full control effect
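Competitive HTRF cAMP read-out (cryptate anti-cAMP antibody, cAMP-d2; 30 min, room temperature) in freshly harvested TSHR cells. Compounds added before TSH at EC80 (4nM final), followed by 2 hours' incubation at 37 deg C.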
* marks the source's active call; other numbers are inactive results; i = inactive; ? = inconclusive; nt = not tested or not shown. In the library only some 0.85% were active in any assay of this set; here they are far more common. Cut-off read from the data, not from the text of the source, unless noted: active = activity change below about -65%; inconclusive = mostly about -30% to -63%; inactive = weaker than that.

SMILES	ASM inhibitor	Six1-Eya2 inh	CtBP-E1A inh	Chronic BCR inh	TSHR antagonist
O=[N+]([O-])c1ccc(O)c(C=NN2CCCCC2)c1	nt	-18.7	-5.8	nt	nt
COc1ccc(/C=N/NC(=O)c2cnccn2)c(OC)c1OC	-0.3%	1.0	nt	0.6%	-4.9
CC(=O)c1cc(-c2ccccc2)n(CCC(=O)Nc2cc(C)cc(C)c2)c1C	nt	nt	nt	-5.3%	nt
COc1ccc(C(=O)NNC(=S)NC(=O)c2cccc([N+](=O)[O-])c2)cc1	-0.8%	-5.6	-4.9	nt	nt
COc1ccc(C(=O)NNc2ncnc3c2cnn3-c2ccc(C)cc2C)cc1	nt	nt	nt	3.2%	nt
O=c1c2ccccc2nc2ccc(NCc3ccco3)nn12	95.0%	-68.5*	-81.0*	?	17.7
CCN(CC)c1ccc(/C=N/NC(=O)CNC(=O)C2COc3ccccc3O2)c(O)c1 (stereo not drawn)	73.9%	-69.7*	?	0.4%	-18.2
COc1ccc(C=O)cc1OS(=O)(=O)c1ccc(NC(C)=O)cc1	-1.5%	11.1	0.9	18.4µM*	8.7
CCOc1ccc(C(=O)NC(=S)Nc2ccccn2)cc1[N+](=O)[O-]	0.3%	10.4	-1.2	?	-7.7
Cc1cc(=O)[nH]c2nnc(SCc3cccc(C(F)(F)F)c3)n12	nt	nt	nt	13.4%	nt
CC1=C(C(=O)Nc2cccnc2)C(c2cccc(O)c2)n2nc(SCc3ccccc3)nc2N1 (stereo not drawn)	nt	nt	nt	-20.2%	nt
Cc1ccc(C)c(NC(=S)c2ccc3ccccc3n2)c1	-1.0%	?	?	?	-13.4
c1ccc2c(c1)CCN(c1ncnc3c1[nH]c1ccccc13)C2	-3.4%	-9.7	-11.8	?	?
CCS(=O)(=O)c1ccc(N=Nc2ccc(O)c3ncccc23)c(OC)c1	0.1%	-83.2*	-93.0*	7.6%	1.1
O=C1c2ccccc2-c2onc3ccc(NCCCn4ccnc4)c1c23	-14.5%	-78.2*	14.0	?	-11.8
Cc1cc(C)c(OCCCn2ccnc2)c(C)c1	2.6%	1.8	1.7	-2.4%	-17.5
O=C(/C=C/c1ccco1)Nc1nc(-c2ccccc2)cs1	-1.2%	-0.9	0.3	-1.6%	-33.6
CCSc1nnc(NC(=O)c2ccccn2)s1	2.2%	-94.2*	-91.4*	?	1.1
O=C(/C=C/c1ccco1)Nc1nc(-c2ccccn2)cs1	6.9%	-73.9*	nt	?	-9.0
CC1=NN(c2ccccc2)C(=O)C1N=Nc1ccc(N)cc1 (stereo not drawn)	-6.8%	-70.6*	?	?	-13.8
Cc1ccc(C(=O)N/N=C/c2cc(Br)ccc2O)cn1	-0.3%	-89.3*	-90.8*	2.0%	-19.2
O=C1c2ccccc2C(=O)c2c1cccc2N1CCOCC1	-12.6%	-77.9*	-72.4*	4.7%	-6.1
CN(C)c1ccc(N=Nc2ccccc2C(=O)OCC(=O)NCC2CCCCC2)cc1	?	-74.1*	-67.6*	14.2%	-6.4
COc1cccc(C(=O)Nc2sc3c(c2C#N)CCN(C(C)=O)C3)c1	-1.0%	-3.0	nt	20µM*	-11.3
CC(=O)C1=C(c2ccccc2)N(C(C)=O)n2c(nnc2C2CCCCC2)S1	nt	nt	nt	21.5%	nt
SMILES	ASM inhibitor	Six1-Eya2 inh	CtBP-E1A inh	Chronic BCR inh	TSHR antagonist
Cc1ccc(CNC(=O)c2nn(C)c(C)c2[N+](=O)[O-])cc1	2.2%	-4.8	-1.6	0.7%	-0.3
Cc1ccccc1CN1C(=O)c2ccccc2Sc2ccc(C(=O)NC3CCCCC3)cc21	nt	nt	nt	0.5%	nt
COc1ccccc1/C=N/NC(=O)CC(=O)NCc1cccnc1	6.7%	-2.8	-10.7	?	9.8
Cc1ccc(S(=O)(=O)C(CNC(=O)C(=O)NCCc2ccc(F)cc2)c2cccs2)cc1 (stereo not drawn)	nt	nt	nt	7.5%	nt
Cc1ccc(Cn2cc(CCC(=O)O)c3ccccc32)cc1	1.0%	3.2	-65.3*	?	-15.5
CC(=O)C1=C(O)C(=O)N(c2ccc(O)cc2)C1c1cccc(F)c1 (stereo not drawn)	1.0%	3.3	1.3	-0.1%	-80.2*
O=C(CC(=O)N/N=C/c1ccccc1O)NCc1cccnc1	i	-89.8*	-2.2	8.1%	10.4
CC(=O)N1CN(Cc2ccccn2)Cc2c1sc1c2CCCC1	9.8%	-73.6*	?	?	3.5
COc1ccc(NC(=O)c2c(NCc3ccc(N(C)C)cc3)sc3c2CCC3)cc1	nt	nt	nt	11.8%	nt
CN(C)S(=O)(=O)c1cccc(NC(=O)CCCSc2ccccc2)c1	-0.6%	0.0	-1.5	?	-23.6
O=C(Oc1ccc(C(=S)N2CCOCC2)cc1)c1ccc([N+](=O)[O-])cc1	2.4%	-83.1*	nt	-1.1%	-3.0
Cc1ccccc1CSc1nn2c(=O)c(C)nnc2s1	4.9%	9.9	-1.9	?	5.3
COc1ccc2noc3c2c1C(=O)c1ccccc1-3	-10.7%	?	-12.7	nt	nt
Cc1ccc(Nc2ncnc3ccccc23)cc1	3.7%	6.8	-13.9	?	-3.8
O=C(NCc1ccccc1)c1ncn(Cc2ccccc2)c1C(=O)NCc1ccccc1	-0.6%	-7.9	4.9	4.4%	-15.7
CCCCNC(=O)C(CC)Sc1nc2ccccc2c(=O)n1Cc1ccco1 (stereo not drawn)	nt	nt	nt	2.5%	nt
COc1cccc(/C=N/NC(=O)c2cc(-c3cccn3C)n[nH]2)c1	-6.7%	?	?	?	-2.5
COc1ccc(C(=O)Nc2nc3ccc(S(C)(=O)=O)cc3s2)cc1	10.8%	-1.5	-2.1	2.2%	7.2
COc1ccc2oc3cc(NCCN(C)C)ccc3c(=O)c2c1	nt	-70.3*	-74.6*	nt	nt
CN(C)c1ccc(NC(=O)C2C3C=CC(C3)C2C(=O)O)cc1 (stereo not drawn)	2.0%	?	?	-2.8%	-89.3*
O=C(CC1N=C2c3ccccc3N=C(SCc3cccc(Cl)c3)N2C1=O)NC1CCCCC1 (stereo not drawn)	nt	nt	nt	7.9%	nt
O=C1c2cccc3cccc(c23)C(=O)N1OS(=O)(=O)c1ccc(Br)cc1	-5.7%	?	-0.5	-0.1%	6.4
O=C(CSC1=NNC(c2ccccn2)S1)Nc1cccc(Cl)c1 (stereo not drawn)	-1.5%	-89.2*	-96.0*	-10.1%	2.1
CN(C)c1ccc(N=c2sc3ccccc3n2C)cc1	-1.2%	-84.2*	44.1	?	4.5
CCN(CC)S(=O)(=O)c1cccc(C(=O)N/N=C/c2cccc(O)c2O)c1	1.2%	-87.1*	-93.2*	?	11.4
COc1ccc(-n2ncc3c(NC(C)(C)CO)ncnc32)cc1	nt	nt	nt	20.3%	nt

Compound activity: PubChem, National Center for Advancing Translational Sciences (NCATS)
